Source: PubChem BioAssay AID540298 (Southern Research Specialized Biocontainment Screening …, 2011)
Potency and affinity values are given separately. The source made the active and inactive calls. A call without a number means that no potency is given here. No rule for the calls is given here.

Assay: Vero E6 cell cytotoxicity, dose response, cytotoxicity control (AID 540298)
Conditions: Vero E6 cells viability; series mostly up to 40 µM
In the case of CCOC(=O)c1c(CN(C)C)oc2cc(CN(C)C)c(O)c(CSc3ccccc3)c12, the outcome is reported as “inactive”. For Cc1ccc(N2C(=O)C(CC(=O)Nc3cccc(F)c3)N(C3CC3)C2=O)cc1 (stereo not given), the outcome was “inactive”. In the case of CN(C)c1cccc2c(C=C(C#N)C#N)ccc(N(C)C)c12, the outcome is reported as “inactive”. In the case of CC(c1ccccn1)N(CCN(C)C)C(=S)Nc1cccc(F)c1 (stereo not given), the outcome is reported as “inactive”. With COc1ccc(N2CCN(CCCN)CC2)cc1 the outcome was “inactive”.
